Calls of active or inactive are those of the source. How the source made its calls: active means hit-call score of the fitted dose curve at least 0.9, where 1 is the maximum; inactive means score below 0.9.

For seven compounds, outcome and AC50 results are on record in PubChem BioAssay (EPA / NIEHS).

Conditions in all cases: mRNA level, 48 h; actives raise or lower the signal
Read-out in assay [1]: CFLAR gene, CFLAR (gene 8837)
Description: LTEA_HepaRG_CFLAR: Life Technologies and Expression Analysis (LTEA) Assay for CFLAR gene using HepaRG (AID 2283455). The gist of the method: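 Gain- or loss-of-signal changes in CFLAR transcript were fitted bidirectionally relative to 0.5% DMSO. Cells (HepaRG, duplicate wells) were dosed for 48 h across eight half-log concentrations topping at 100 uM; quantitation by TaqMan qRT-PCR.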

Read-out in assay [2]: Forkhead box O1 (FOXO1), FOXO1 (gene 2308)
Description: LTEA_HepaRG_FOXO1: Life Technologies and Expression Analysis (LTEA) Assay for Forkhead box O1 (FOXO1) using HepaRG (AID 2283456). Summed up:
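Using one lot of HepaRG hepatic cells kept in 0.5% DMSO, the team applied test chemicals in duplicate, half-log dilutions from 100 uM, for 48 h. Expression, normalised to ACTB/GAPDH/POLR2A, was compared with vehicle in either direction.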

Read-out in assay [3]: growth arrest and DNA damage 45 (GADD45A), GADD45A (gene 1647)
Description: LTEA_HepaRG_GADD45A: Life Technologies and Expression Analysis (LTEA) Assay for growth arrest and DNA damage 45 (GADD45A) using HepaRG (AID 2283458). The gist of the method: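 Transcript induction or loss, quantified by TaqMan qRT-PCR against three housekeeping genes, is the read-out. HepaRG cells received chemicals for 48 h across eight half-log concentrations from 100 uM in 0.5% DMSO; gain and loss fitted relative to DMSO.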

Read-out in assay [4]: Forkhead box O3 (FOXO3), FOXO3 (gene 2309)
Description: LTEA_HepaRG_FOXO3: Life Technologies and Expression Analysis (LTEA) Assay for Forkhead box O3 (FOXO3) using HepaRG (AID 2283459). The gist of the method: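 Gene-expression endpoint: FOXO3 transcript level by qRT-PCR in HepaRG cultures treated 48 h with chemicals up to 100 uM (half-log, 0.5% DMSO vehicle).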

Read-out in assay [5]: ABC Transporter (ABCB1), ABCB1 (gene 5243)
Description: LTEA_HepaRG_ABCB1: Life Technologies and Expression Analysis (LTEA) Assay for ABC Transporter (ABCB1) using HepaRG (AID 2283460). The gist of the method: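 Human liver HepaRG line treated 48 h with up to 100 uM compound (eight half-log points, 0.5% DMSO); ABCB1 mRNA change fitted bidirectionally against DMSO controls.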

Read-out in assay [6]: growth arrest and DNA damage 45 (GADD45B), GADD45B (gene 4616)
Description: LTEA_HepaRG_GADD45B: Life Technologies and Expression Analysis (LTEA) Assay for growth arrest and DNA damage 45 (GADD45B) using HepaRG (AID 2283461). The gist of the method: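 Values are bidirectional concentration-response fits against 0.5% DMSO controls. Underlying data: qRT-PCR mRNA levels in human HepaRG liver cells treated 48 h in serum-free induction medium, eight concentrations topping at 100 uM.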

Read-out in assay [7]: ABC Transporter (ABCC3), ABCC3 (gene 8714)
Description: LTEA_HepaRG_ABCC3: Life Technologies and Expression Analysis (LTEA) Assay for ABC Transporter (ABCC3) using HepaRG (AID 2283462). Summed up:
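Differentiated HepaRG liver cells receive test chemicals at eight concentrations (max 100 uM) for 48 h. Expression of ABCC3 is quantified by qRT-PCR against ACTB, GAPDH and POLR2A, and activity is fitted in both directions against the DMSO control.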

Read-out in assay [8]: ABC Transporter (ABCB11), ABCB11 (gene 8647)
As to the kind of experiment: LTEA_HepaRG_ABCB11: Life Technologies and Expression Analysis (LTEA) Assay for ABC Transporter (ABCB11) using HepaRG (AID 2283463). Summed up:
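Using HepaRG cultures held in 0.5% DMSO, chemicals were tested at half-log dilutions from 100 uM for 48 h. Induction or suppression of ABCB11 mRNA, normalized to ACTB, GAPDH and POLR2A, was fitted bidirectionally against vehicle.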

Read-out in assay [9]: ABC Transporter (ABCC2), ABCC2 (gene 1244)
Description: LTEA_HepaRG_ABCC2: Life Technologies and Expression Analysis (LTEA) Assay for ABC Transporter (ABCC2) using HepaRG (AID 2283464). Summed up: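 Gene expression of ABCC2 was determined by qRT-PCR in HepaRG cells exposed 48 h to chemicals (highest 100 uM, half-log dilutions). Activity was fitted in both directions relative to 0.5% DMSO vehicle.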

Read-out in assay [10]: ATP-citrate lyase (ACLY), ACLY (gene 47)
Description: LTEA_HepaRG_ACLY: Life Technologies and Expression Analysis (LTEA) Assay for ATP-citrate lyase (ACLY) using HepaRG (AID 2283466). Summed up:
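ACLY expression changes in human HepaRG liver cells are quantified by qRT-PCR after 48 h exposure to test chemicals (maximum 100 uM, half-log steps). Values are fitted in both directions relative to 0.5% DMSO vehicle.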

Read-out in assay [11]: Peroxisomal acyl-coenzyme A oxidase 1 (ACOX1) gene, ACOX1 (gene 51)
Description: LTEA_HepaRG_ACOX1: Life Technologies and Expression Analysis (LTEA) Assay for Peroxisomal acyl-coenzyme A oxidase 1 (ACOX1) gene using HepaRG (AID 2283467). The gist of the method: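 Human HepaRG hepatic cultures, 48 h treatment with test chemicals up to 100 uM. ACOX1 expression read by qRT-PCR relative to 0.5% DMSO vehicle.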

Read-out in assay [12]: Alkaline Phosphatase, Placental (ALPP) gene, ALPP (gene 250)
As to the kind of experiment: LTEA_HepaRG_ALPP: Life Technologies and Expression Analysis (LTEA) Assay for Alkaline Phosphatase, Placental (ALPP) gene using HepaRG (AID 2283468).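 On AC50: ALPP transcript by TaqMan qRT-PCR normalized to ACTB GAPDH and POLR2A.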 The gist of the method:
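Expression of ALPP was quantified by qRT-PCR against three housekeeping genes in human HepaRG cultures treated for 48 h with an eight-point concentration series up to 100 uM. Activity in either direction was fitted relative to 0.5% DMSO.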

Read-out in assay [13]: Bcl-2 (BAD) gene, BAD (gene 572)
Description: LTEA_HepaRG_BAD: Life Technologies and Expression Analysis (LTEA) Assay for Bcl-2 (BAD) gene using HepaRG (AID 2283469). The gist of the method:
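Activity values reflect up- or down-regulation of BAD mRNA in human HepaRG hepatic cells treated 48 h in serum-free medium, with eight-point half-log dosing capped at 100 uM and 0.5% DMSO vehicle.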

Read-out in assay [14]: Bcl-2 (BAX) gene, BAX (gene 581)
Description: LTEA_HepaRG_BAX: Life Technologies and Expression Analysis (LTEA) Assay for Bcl-2 (BAX) gene using HepaRG (AID 2283470). The gist of the method:
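Cells were thawed, plated for 48 h, moved to serum-free induction medium and dosed for 48 h (highest concentration 100 uM, half-log steps, 0.5% DMSO). Total RNA was then analysed for BAX expression by qRT-PCR.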

Read-out in assay [15]: Alpha-fetoprotein (AFP) gene, AFP (gene 174)
Description: LTEA_HepaRG_AFP: Life Technologies and Expression Analysis (LTEA) Assay for Alpha-fetoprotein (AFP) gene using HepaRG (AID 2283472).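 On AC50: AFP transcript by TaqMan qRT-PCR normalized to ACTB GAPDH and POLR2A.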 The gist of the method:
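Chemicals were tested on differentiated HepaRG cells for 48 hours at eight concentrations up to 100 uM, with 0.5% DMSO as vehicle. AFP expression was then quantified by qRT-PCR and analyzed for gain or loss relative to DMSO.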

Read-out in the next assay: BCL2L11 (gene 10018)
Description: LTEA_HepaRG_BCL2L11: Life Technologies and Expression Analysis (LTEA) Assay for Bcl-2 (BCL2L11) gene using HepaRG (AID 2283473). The gist of the method: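 Cells were plated, cultured 48 h, switched to serum-free induction medium, then dosed in duplicate for 48 h at eight half-log concentrations up to 100 uM. Lysates underwent RNA isolation and TaqMan qRT-PCR; gain or loss versus DMSO was fitted.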

Read-out in assay [16]: Apolipoprotein A-V (APOA5) gene, APOA5 (gene 116519)
As to the kind of experiment: LTEA_HepaRG_APOA5: Life Technologies and Expression Analysis (LTEA) Assay for Apolipoprotein A-V (APOA5) gene using HepaRG (AID 2283474). Summed up:
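Human liver HepaRG cells are treated 48 h with test chemicals (100 uM top, half-log dilutions, 0.5% DMSO). APOA5 mRNA induction or loss is measured by qRT-PCR relative to vehicle.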

Read-out in assay [17]: Broad substrate specificity ATP-binding cassette transporter ABCG2 (Homo sapiens) (UniProt Q9UNQ0)
Description: LTEA_HepaRG_ABCG2: Life Technologies and Expression Analysis (LTEA) Assay for ABC Transporter (ABCG2) using HepaRG (AID 2283465). Summed up: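 Gene expression of ABCG2 in HepaRG liver cells is quantified by qRT-PCR following 48 h exposure across an eight-point series topping at 100 uM. Values come from bidirectional fitting relative to DMSO vehicle.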

Read-out in assay [18]: adenosine kinase (ADK) gene, ADK (gene 132)
As to the kind of experiment: LTEA_HepaRG_ADK: Life Technologies and Expression Analysis (LTEA) Assay for adenosine kinase (ADK) gene using HepaRG (AID 2283471). The gist of the method: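 HepaRG (human liver), 48 h chemical exposure, 8-pt half-log series, top 100 uM, 0.5% DMSO vehicle. Readout: ADK mRNA by qRT-PCR vs housekeeping genes; bidirectional curve fit relative to DMSO baseline.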

Chain of Broad substrate specificity ATP-binding cassette transporter ABCG2 (Homo sapiens) (Q9UNQ0 whole entry, looked up): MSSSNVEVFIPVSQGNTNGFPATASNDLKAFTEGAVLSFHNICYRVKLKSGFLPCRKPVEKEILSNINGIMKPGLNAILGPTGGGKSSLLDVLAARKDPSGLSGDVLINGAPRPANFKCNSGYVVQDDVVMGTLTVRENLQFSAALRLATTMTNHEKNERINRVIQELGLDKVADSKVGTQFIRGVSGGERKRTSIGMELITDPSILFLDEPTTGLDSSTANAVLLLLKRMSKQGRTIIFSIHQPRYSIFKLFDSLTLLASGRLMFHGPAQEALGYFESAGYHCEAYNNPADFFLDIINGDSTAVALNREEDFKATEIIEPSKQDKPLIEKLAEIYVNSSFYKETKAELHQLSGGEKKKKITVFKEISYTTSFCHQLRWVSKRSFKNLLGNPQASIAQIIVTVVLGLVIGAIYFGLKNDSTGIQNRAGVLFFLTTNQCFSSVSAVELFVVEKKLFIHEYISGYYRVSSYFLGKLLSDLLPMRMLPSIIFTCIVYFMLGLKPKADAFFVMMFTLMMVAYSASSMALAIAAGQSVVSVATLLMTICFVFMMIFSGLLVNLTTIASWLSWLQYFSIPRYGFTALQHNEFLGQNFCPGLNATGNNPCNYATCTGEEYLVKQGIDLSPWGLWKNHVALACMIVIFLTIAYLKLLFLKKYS

A word on the AC50: it is the concentration giving half of the maximal activity seen. As to `COc1cccc([C@H](O)C2CCN(CCc3ccc(F)cc3)CC2)c1OC`, the compound was called inactive in assay [1], in assay [2], in assay [3], in [4], in assay [5] and in [6]. For the same compound, the outcome in assay [7], in assay [9], in assay [11], in assay [13], in [14] and in assay [15] was inactive. For the same compound, the compound was called inactive (with BCL2L11 (gene 10018); in assay [16]). Besides, the AC50 in assay [8] was 26.6 µM (active); in [10], 80.7 µM (active); in assay [12], 9.92 µM (active).
`CCCC(=O)OCCC(C)C`: the result in assay [1], in assay [2], in assay [3], in [4], in [5] and in assay [6] was inactive. For the same compound, the compound was called inactive in [7], in [8], in assay [9], in [10], in assay [11] and in assay [12]. The compound was called inactive (in [13]; in assay [14]; in assay [15]; in the assay with BCL2L11 (gene 10018); in [16]).
As to `CCCOC(=O)c1cc(O)c(O)c(O)c1`, the call in assay [1], in assay [2], in assay [3], in assay [4], in [6] and in assay [7] was inactive. Besides, the result (in [8]; in assay [10]; in [11]; in [12]; with BCL2L11 (gene 10018); in assay [16]) was inactive. In addition, the AC50 in assay [5] is 4.06 µM (active); in assay [9], 6.03 µM (active); in assay [17], 4.97 µM (active); in assay [15], 15.2 µM (active).
As for `CC(C)(C)c1csc(-c2cc3cc(OCc4ccccc4CC(=O)O)ccc3o2)n1`, the AC50 was 73.5 µM (active) in [1]; 81.3 µM (active) in [2]; 79 µM (active) in [5]; 42.6 µM (active) in assay [6]; 15.8 µM (active) in [8]; 93.8 µM (active) in assay [9]. Besides, the AC50 in assay [10] is 87.4 µM (active); in assay [11] it was 72.1 µM (active); in [12], 24.4 µM (active); in assay [18] it was 73.1 µM (active); in [15] it was 23.9 µM (active); with BCL2L11 (gene 10018) it was 18.8 µM (active). The AC50 in [16] was 20 µM (active). Moreover, the outcome in assay [3], in assay [4], in assay [7], in [13] and in assay [14] was inactive.
On to `O=C1c2ccccc2C(=O)N1CCc1noc(-c2ccc(CN3CCCCCC3)s2)n1`, for which the call in assay [1], in assay [2], in [3], in assay [4], in assay [5] and in assay [6] was inactive. The compound was called inactive in [7], in assay [8], in assay [9], in [10], in assay [11] and in assay [12]. In addition, the compound was called inactive (in assay [13]; in assay [14]; in [15]; with BCL2L11 (gene 10018); in [16]).
Take `CCO[Si](CCCNC(N)=O)(OCC)OCC`: the result in assay [1], in assay [2], in assay [3], in assay [4], in [5] and in assay [6] was inactive. In addition, the outcome in assay [7], in [8], in assay [9], in assay [10], in assay [11] and in [12] was inactive. Further, the compound was called inactive (in assay [13]; in assay [14]; in assay [15]; in the assay with BCL2L11 (gene 10018); in assay [16]).
With `O=C(O)c1ccccc1-n1cc(C(=O)O)c(=O)c2cc(Nc3c(F)cc(F)cc3Cl)c(Cl)cc21`, the compound was called inactive in assay [1], in [2], in assay [4], in assay [6], in [7] and in assay [8]. The compound was called inactive in [10], in assay [11], in assay [13], in assay [14], in [18] and in assay [15]. Moreover, the compound was classed as inactive (with BCL2L11 (gene 10018); in assay [16]). Further, the AC50 in [3] is 0.00848 µM (active); in assay [5], 15.5 µM (active); in [9], 10.6 µM (active); in [12], 0.0892 µM (active).
